The source made the active and inactive calls.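 Rule for the calls, unless noted: active = compound whose remaining NAD level is above about 45 nM (limit read from the data); inactive = the rest.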

Chain of NAD(+) hydrolase SARM1 (Homo sapiens) (Q6SZW1 whole entry, looked up): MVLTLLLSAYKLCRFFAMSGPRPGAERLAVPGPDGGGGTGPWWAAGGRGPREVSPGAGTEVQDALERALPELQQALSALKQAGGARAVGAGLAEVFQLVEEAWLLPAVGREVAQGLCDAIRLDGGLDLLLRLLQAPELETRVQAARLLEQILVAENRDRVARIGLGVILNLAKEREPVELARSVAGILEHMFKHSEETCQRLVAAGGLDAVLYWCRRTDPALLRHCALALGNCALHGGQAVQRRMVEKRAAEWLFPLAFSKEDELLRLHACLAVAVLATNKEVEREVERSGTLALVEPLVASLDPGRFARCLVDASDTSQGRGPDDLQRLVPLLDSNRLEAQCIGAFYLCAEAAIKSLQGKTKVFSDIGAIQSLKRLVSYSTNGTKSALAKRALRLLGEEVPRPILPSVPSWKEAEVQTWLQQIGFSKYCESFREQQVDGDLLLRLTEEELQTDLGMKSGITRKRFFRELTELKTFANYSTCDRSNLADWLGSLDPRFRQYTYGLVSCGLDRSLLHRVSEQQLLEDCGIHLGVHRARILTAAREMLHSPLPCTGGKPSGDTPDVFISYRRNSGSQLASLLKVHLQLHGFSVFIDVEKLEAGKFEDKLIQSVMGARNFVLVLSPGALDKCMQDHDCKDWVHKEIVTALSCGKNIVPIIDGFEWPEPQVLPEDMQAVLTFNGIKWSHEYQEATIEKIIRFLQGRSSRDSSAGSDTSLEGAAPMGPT

One assay addresses NAD(+) hydrolase SARM1 (Homo sapiens) (UniProt Q6SZW1). Nature of the assay: blocking NAD cleavage by SARM1 SAM-TIR – cell lysate, NAD-Glo luminescence (AID 1508614).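 Note: higher remaining NAD means stronger inhibition of SARM1 NADase.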 To be noted: SAM-TIR HEK293T lysate NADase, at 1 µM, active compounds read high.
In the case of `CN(Cc1cc(Br)cc(Br)c1N)C1CCCCC1`, the remaining NAD was 10 nM (inactive).

With `Cc1ccccc1N1C(=O)c2cc(S(N)(=O)=O)c(Cl)cc2NC1C` (stereo unspecified), the remaining NAD was 10 nM (inactive).

`CS(=O)(=O)Nc1ccc([N+](=O)[O-])cc1Oc1ccccc1`: the remaining NAD was 10 nM (inactive).

In the case of `Cc1nc2sccn2c(=O)c1CCN1CCC(=C(c2ccc(F)cc2)c2ccc(F)cc2)CC1`, the remaining NAD was 10 nM (inactive).

On to `CC(C)NNC(=O)c1ccncc1`, for which the remaining NAD was 10 nM (inactive).

As to `Cc1cc(C(C)(C)C)cc(C)c1CC1=NCCN1`, the remaining NAD is 10 nM (inactive).

Take `Clc1ccccc1C(c1ccccc1)(c1ccccc1)n1ccnc1`: the remaining NAD was 10 nM (inactive).

Consider `O=C(O)CCC(=O)c1ccc(-c2ccccc2)cc1`, for which the remaining NAD is 10 nM (inactive).

On to `O=C(O)c1ccccc1OP(=O)(O)O`, for which the remaining NAD is 10 nM (inactive).

As for `O=C(O)c1cccnc1Nc1cccc(C(F)(F)F)c1`, the remaining NAD was 10 nM (inactive).

With `C1CCC(C(CC2CCCCN2)C2CCCCC2)CC1` (stereo unspecified), the remaining NAD was 10 nM (inactive).

For `CC[N+](CC)(CC)CCOc1cccc(OCC[N+](CC)(CC)CC)c1OCC[N+](CC)(CC)CC`, the remaining NAD was 10 nM (inactive).

For `O=C(O)c1ccccc1Nc1cccc(C(F)(F)F)c1`, the remaining NAD was 10 nM (inactive).

`C[N+]1(C)[C@@H]2CC(OC(=O)[C@H](CO)c3ccccc3)C[C@H]1[C@@H]1O[C@@H]12` (stereo partly specified): the remaining NAD was 10 nM (inactive).

As for `C=C1c2cccc(O)c2C(O)=C2C(=O)[C@]3(O)C(O)=C(C(N)=O)C(=O)[C@@H](N(C)C)[C@@H]3[C@@H](O)[C@H]12`, the remaining NAD is 10 nM (inactive).

Regarding `COc1ccc(CN(CCN(C)C)c2ccccn2)cc1`, the remaining NAD is 18 nM (inactive).

As for `NCCCC[C@H](N[C@@H](CCc1ccccc1)C(=O)O)C(=O)N1CCC[C@H]1C(=O)O`, the remaining NAD was 10 nM (inactive).

On to `CCC1(C)CC(=O)NC1=O` (stereo unspecified), for which the remaining NAD is 10 nM (inactive).

Turning to `CC(C)NCC(O)c1ccc2ccccc2c1` (stereo unspecified), the remaining NAD is 10 nM (inactive).

Take `NNc1nncc2ccccc12`: the remaining NAD was 10 nM (inactive).

Regarding `Cn1cnc2c1c(=O)[nH]c(=O)n2C`, the remaining NAD was 10 nM (inactive).

On to `CC(=O)Nc1ccccc1`, for which the remaining NAD was 10 nM (inactive).

As for `Cc1cn[nH]c1`, the remaining NAD was 10 nM (inactive).

Consider `CNC[C@H](O)c1cccc(O)c1`, for which the remaining NAD is 10 nM (inactive).

For another assay, the target named is Mitogen-activated protein kinase 7 (Homo sapiens) (UniProt Q13164). The experiment in a line: Gal4-ERK5 driven luciferase induction – cell-based, HTS, primary screen (AID 1508626;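 active = luciferase signal above three times the same-plate solvent-only control wells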;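 note: luciferase driven by Gal4-ERK5 fusion binding five Gal4 sites before minimal TATA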). To be noted: HeLa Gal4-ERK5 transactivation, 18 h, at 5 µM, active compounds read high.
Chain of Mitogen-activated protein kinase 7 (Homo sapiens) (Q13164 whole entry, looked up, the tested form may be a part): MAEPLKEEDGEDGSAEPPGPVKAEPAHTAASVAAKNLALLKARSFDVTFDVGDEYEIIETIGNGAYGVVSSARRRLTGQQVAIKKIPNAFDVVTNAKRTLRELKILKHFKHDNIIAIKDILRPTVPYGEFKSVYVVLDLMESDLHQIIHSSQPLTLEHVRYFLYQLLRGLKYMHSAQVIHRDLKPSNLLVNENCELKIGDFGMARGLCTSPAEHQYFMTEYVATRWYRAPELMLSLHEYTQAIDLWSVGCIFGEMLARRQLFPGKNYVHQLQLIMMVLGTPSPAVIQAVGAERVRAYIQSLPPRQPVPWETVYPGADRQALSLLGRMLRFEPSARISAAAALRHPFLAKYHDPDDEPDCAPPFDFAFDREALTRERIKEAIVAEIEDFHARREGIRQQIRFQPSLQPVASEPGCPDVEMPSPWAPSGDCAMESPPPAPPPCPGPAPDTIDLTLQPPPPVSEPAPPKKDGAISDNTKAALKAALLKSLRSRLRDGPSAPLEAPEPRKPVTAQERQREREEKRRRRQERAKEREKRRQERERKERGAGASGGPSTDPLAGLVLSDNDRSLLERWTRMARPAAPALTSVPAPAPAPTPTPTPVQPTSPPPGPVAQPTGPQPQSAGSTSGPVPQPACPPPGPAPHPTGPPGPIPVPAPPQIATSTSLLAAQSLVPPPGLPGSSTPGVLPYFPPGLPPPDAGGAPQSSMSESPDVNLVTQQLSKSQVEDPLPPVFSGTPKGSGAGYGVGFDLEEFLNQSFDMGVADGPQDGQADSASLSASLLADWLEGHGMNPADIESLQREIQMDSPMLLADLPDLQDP
Regarding `CCN(CC)CCOCCOC(=O)C1(c2ccccc2)CCCC1`, the luciferase signal is 36 AU (inactive).

For the compound `C[N+](C)(C)CCOC(N)=O`, the luciferase signal is 72 AU (inactive).

For the compound `Cc1nnc(SCC2=C(C(=O)O)N3C(=O)[C@@H](NC(=O)Cn4cnnn4)[C@H]3SC2)s1`, the luciferase signal is 28 AU (inactive).

For `C[C@]12CCC(=O)C=C1CC[C@@H]1[C@@H]2[C@@H](O)C[C@@]2(C)[C@H]1CC[C@]2(O)C(=O)COP(=O)(O)O`, the luciferase signal is 72 AU (inactive).

Take `Clc1ccc(C(c2ccccc2Cl)C(Cl)Cl)cc1` (stereo unspecified): the luciferase signal was 56 AU (inactive).

`COCCCC/C(=N\OCCN)c1ccc(C(F)(F)F)cc1`: the luciferase signal is 88 AU (inactive).

Take `NS(=O)(=O)c1cc2c(cc1Cl)NC(C(Cl)Cl)NS2(=O)=O` (stereo unspecified): the luciferase signal is 48 AU (inactive).

For `C[C@H]1c2cccc(O)c2C(O)=C2C(=O)[C@]3(O)C(O)=C(C(N)=O)C(=O)[C@@H](N(C)C)[C@@H]3[C@@H](O)[C@@H]21`, the luciferase signal is 64 AU (inactive).

Turning to `Cc1ccccc1OCC(O)CO` (stereo unspecified), the luciferase signal is 44 AU (inactive).

Regarding `CO[C@]12C[C@@H](COC(=O)c3cncc(Br)c3)CN(C)[C@@H]1Cc1cn(C)c3cccc2c13`, the luciferase signal is 56 AU (inactive).

As to `Cc1c(Cl)cccc1Nc1ccccc1C(=O)O`, the luciferase signal was 52 AU (inactive).

As for `Nc1ccc(C(=O)Oc2ccccc2)c(O)c1`, the luciferase signal was 84 AU (inactive).

As to `NC(=O)c1ncn([C@@H]2O[C@H](CO)[C@@H](O)[C@H]2O)n1`, the luciferase signal is 36 AU (inactive).

On to `COC(=O)[C@@H]1[C@H]2C[C@H]3c4[nH]c5ccccc5c4CCN3C[C@@H]2CC[C@@H]1O`, for which the luciferase signal was 44 AU (inactive).

As for `O=C1C(=O)c2ccccc2C(O)=C1C1CCC(c2ccc(Cl)cc2)CC1` (stereo unspecified), the luciferase signal is 56 AU (inactive).

As for `CN(Cc1cc(Br)cc(Br)c1N)C1CCCCC1`, the luciferase signal is 56 AU (inactive).

Consider `Cc1ccccc1N1C(=O)c2cc(S(N)(=O)=O)c(Cl)cc2NC1C` (stereo unspecified), for which the luciferase signal was 64 AU (inactive).

In the case of `CS(=O)(=O)Nc1ccc([N+](=O)[O-])cc1Oc1ccccc1`, the luciferase signal was 60 AU (inactive).

For the compound `Cc1nc2sccn2c(=O)c1CCN1CCC(=C(c2ccc(F)cc2)c2ccc(F)cc2)CC1`, the luciferase signal was 152 AU (active).

Turning to `CC(C)NNC(=O)c1ccncc1`, the luciferase signal was 60 AU (inactive).

As for `Cc1cc(C(C)(C)C)cc(C)c1CC1=NCCN1`, the luciferase signal is 44 AU (inactive).

As to `Clc1ccccc1C(c1ccccc1)(c1ccccc1)n1ccnc1`, the luciferase signal was 72 AU (inactive).
